Screening data deposited in PubChem by National Center for Advancing Translational Sciences (NCATS).
An excerpt weighted towards active compounds, which were near 3.2% of everything screened.
Tau ThT inhib = blocks human tau fibril formation measured by thioflavin T | P10636 | recombinant tau K18 P301L, heparin-induced fibrillization, ThT fluorescence | Potency, µM (top dose mostly 57.4 µM), actives largely listed as inhibitors | 270,000 tested, 2.1% active; also: nearly all actives have a fitted effect of over 55% in size
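Aggregation was driven by heparin (20 uM final) acting on recombinant tau […] bearing P301L in 100 mM sodium acetate pH 7; fibrils were detected with Thioflavin T.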
GoLoco inh red = RGS12 GoLoco-Gai1 interaction inhibition; 230,000 tested, 0.44% active; Gai1:RGS12 GoLoco peptide FP, rhodamine, 10 min; Potency, µM (series often up to 61.6 µM), most hits filed as inhibitors; P63096; active = well fitted inhibition curve with a large enough effect, not every such curve was filed as active; inactive = no such curve, though single readings can be large or run the other way; also: nearly all actives have a fitted effect of over 30% in size
Tau FP inhib = blocks human tau fibril formation measured by polarization. 280,000 tested, 0.39% active. K18 P301L tau heparin fibrillization, Alexa594 FP, 6 h. P10636. Potency, µM (doses to about 57.7 µM), hits mostly inhibitors; also: nearly all actives have a fitted effect of over 55% in size
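Heparin (20 uM) drove fibril formation of recombinant tau K18 P301L, 15 uM unlabeled with 0.24 uM Alexa 594 label, for 6 hr at 37 C in 100 mM sodium acetate pH 7. Fluorescence polarization (555/632 nm) read 1 hr after 30 uM ThT.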
TRb-SRC2 inh = inhibitors of human thyroid hormone receptor beta-SRC2 interaction. TRbeta-SRC2 peptide binding, fluorescence polarization; receptor liganded with 1 µM T3. 280,000 tested, 0.065% active. Potency, µM (top dose mostly 106 µM), hits mostly inhibitors. P10828; also: nearly all actives have a fitted effect of over 50% in size
Target sequence (P10828 whole entry, looked up): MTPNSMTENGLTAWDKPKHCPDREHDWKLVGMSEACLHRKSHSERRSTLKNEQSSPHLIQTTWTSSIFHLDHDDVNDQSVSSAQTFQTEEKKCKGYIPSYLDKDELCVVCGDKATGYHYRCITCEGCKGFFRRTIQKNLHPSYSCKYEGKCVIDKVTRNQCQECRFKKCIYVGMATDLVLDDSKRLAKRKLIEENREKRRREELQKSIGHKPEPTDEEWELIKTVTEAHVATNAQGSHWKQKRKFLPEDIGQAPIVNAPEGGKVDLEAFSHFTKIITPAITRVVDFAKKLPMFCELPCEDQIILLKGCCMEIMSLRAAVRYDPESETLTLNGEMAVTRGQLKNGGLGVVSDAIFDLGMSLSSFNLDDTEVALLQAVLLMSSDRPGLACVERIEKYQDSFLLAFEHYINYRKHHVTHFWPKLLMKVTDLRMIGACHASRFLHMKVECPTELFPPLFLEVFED
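A fluorescence polarization screen tested compounds at multiple concentrations against complex formation between 0.6 uM TRb ligand-binding domain and 20 nM Texas Red SRC2 peptide, with 1 uM T3 present; readout after 5 hr.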
Tau fluor counter = counter-screen for tau fibril formation inhibitors; tau K18 P301L (four-repeat tau fragment) Alexa594 fluorescence, heparin fibrillization; Potency, µM (highest dose often 57.7 µM); 280,000 tested, 0.93% active; also: nearly all actives have a fitted effect of over 55% in size
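Human K18 P301L tau (15 uM unlabeled plus 0.24 uM Alexa 594-labeled, final) in 100 mM sodium acetate pH 7 was mixed with compound and 20 uM heparin and incubated 6 hr at 37 C.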
TexasRed fluor = Texas Red fluorescence interference in TRb-SRC2 counter-screen | TRb/SRC2 Texas Red total fluorescence interference | Potency, µM (highest dose often 106 µM) | 280,000 tested, 0.29% active; active = well fitted curve in either direction with a large enough effect; inconclusive = small, poorly fitted or top-dose-only effect
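Flags fluorescent or light-absorbing compounds by total fluorescence, S + 2P, at 555 nm excitation and 632 nm emission. Mixture: 20 nM Texas Red SRC2 peptide, 0.6 uM human TRb LBD, 1 uM T3, 5% DMSO; compound exposure 5 h at ambient temperature.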
Each line names hits and unclear results; the compound was inactive in the other large screens; [ ] = remark or other dose. Unless noted, calls follow the shape of the dose curve; as a rule, active = well fitted curve in the direction sought with a large enough effect; inconclusive = small, poorly fitted or top-dose-only effect, or another doubt; inactive = no such curve, though single readings can be large; an effect the other way counts as inactive or inconclusive.

COCCCNC(=O)c1ccc(-n2c(-c3ccccc3)cc3c2CCCCC3)cc1	Tau FP inhib 17.8µM, Tau fluor counter inconclusive (no result: GoLoco inh red)
COc1ccc(C(=O)Nc2ccc3nc(N4CCCCC4)cc(C)c3c2)c(OC)c1	Tau ThT inhib inconclusive, Tau fluor counter inconclusive
CC(=O)OCCNc1cc(N2CCN(C)CC2)c2noc3c2c1C(=O)c1ccccc1-3	Tau ThT inhib 28µM, Tau FP inhib inconclusive, TRb-SRC2 inh 45µM, Tau fluor counter inconclusive, TexasRed fluor 50µM[fluorescent]
COC(=O)c1ccc(C2CC(=O)Nc3c2c(C)nn3-c2nc(C)cc(C)n2)cc1 (stereo not drawn)	none (no result: GoLoco inh red)
Cc1cccc(N=C2NN=C(c3ccccc3F)CS2)c1C	Tau ThT inhib inconclusive, Tau fluor counter inconclusive
Oc1ccc(NCc2cccc(OCc3ccccc3)c2)cc1	Tau ThT inhib 28µM, Tau FP inhib inconclusive, TRb-SRC2 inh 32µM, Tau fluor counter inconclusive
O=C(COc1ccccc1)N/N=C/c1ccc([N+](=O)[O-])o1	Tau ThT inhib inconclusive
CC(=O)c1ccc(Oc2nc(C)nc3c2oc2ccccc23)cc1	none (no result: GoLoco inh red)
COc1cccc(Oc2cn[nH]c2-c2ccc(OC)cc2O)c1	Tau fluor counter 14.1µM[quencher]
COc1ccccc1Cn1cc(C(=O)c2ccc(C)cc2)c(=O)c2cc(F)cc(F)c21	none (no result: GoLoco inh red)
O=C(Nc1ccc([N+](=O)[O-])cc1)Nc1ccc2[nH]c(=O)[nH]c2c1	Tau ThT inhib 8.91µM, Tau fluor counter 8.91µM[quencher]
Cc1ccc(N=Nc2c(O)[nH]c3ccc(F)cc23)cc1	Tau ThT inhib inconclusive
O=[N+]([O-])c1cccc(/C=C/c2nc(C=Nc3ccc4ccccc4c3)c(O)o2)c1	Tau ThT inhib 2µM
Cc1ccc2[nH]c(O)c(N=NC(N)=S)c2c1	Tau ThT inhib inconclusive
COc1ccc(NC(=O)CN(C)S(=O)(=O)c2ccc3[nH]c4c(c3c2)CCCC4)cc1Cl	Tau fluor counter 14µM[quencher] (no result: GoLoco inh red)
Cc1cc[n+](-c2[nH]c(=O)sc2/C=N/N=C(\[O-])c2ccccc2)cc1	none
O=[N+]([O-])c1ccccc1NC(=S)N/N=C/c1ccc(O)c(O)c1	Tau ThT inhib 5.62µM, Tau fluor counter inconclusive
CC1CCN(C(c2ccc(N(C)C)cc2)c2nnnn2C(C)(C)C)CC1 (stereo not drawn)	Tau ThT inhib 10µM, Tau fluor counter inconclusive
CCOC(=O)c1sc2ncc([N+](=O)[O-])cc2c1N	Tau ThT inhib 7.9µM
CCOC(=O)c1c(C)oc2c1c(C=NCCO)c(O)c1ccccc12	Tau ThT inhib 12.6µM, Tau fluor counter inconclusive
N#CC1=C2SCN(Cc3ccco3)CN2C(=O)CC1c1ccccc1F (stereo not drawn)	Tau ThT inhib 17.8µM, Tau FP inhib inconclusive
